Hit rate of the full screen: of about 52,000 compounds, about 4,300 (8.3%) were called active. The sample holds actives, similar compounds and a random draw of the others, so the mix is not that of the screen. Values without a mark were called inactive. No stated cut-off is given here; in the data, active means survival mostly below about 52% (no sharp cut-off); inactive means mostly above about 56%.
These compounds were tested on DeltatarO mutant (assay: growth inhibition of S. aureus wild type versus tarO mutant, primary screen, teichoic acid synthesis inhibitors, RN4220, OD600 (AID 463173)). Settings: OD600, 18 h, active compounds read low, screened at 18.75 µg/mL (by protocol).

SMILES	survival
O=C(CCNS(=O)(=O)c1ccc2c(c1)CCCC(=O)N2)NCc1ccc(Cl)cc1	96%
Cc1ccccc1C(=O)Nc1nc(-c2ccc(Br)cc2)ns1	49%
COc1ccc(CNC(=O)Cc2c(C)c3cc4c(C)coc4c(C)c3oc2=O)cc1OC	67%
CCc1nn(CCCC(=O)NCc2ccc(OC)c(OC)c2)c(=O)c2cc3occc3n12	79%
CCOc1ccc(S(=O)(=O)n2nc(C)c(S(=O)(=O)N3CCCCCC3)c2C)cc1	115%
Cc1ccc(NC(=O)CCS(=O)(=O)c2cc(Br)cc3c2N(C(=O)C2CC2)CC3)cc1	90%
Cc1ccc(-n2ncc(C(=O)NCCN3CCOCC3)c2C2CCN(C(=O)OC(C)(C)C)CC2)c(C)c1	37% (active)
CCN(C(=O)C1CCCN(c2ncnc3c2nc2n3CCCCC2)C1)c1cccc(C)c1 (stereo not drawn)	75%
COc1cccc(/C=N/NC(=O)COc2c(C)cccc2C)c1O	88%
CCOc1ccc(Nc2oc(/C=C/c3ccc(OC)c(OC)c3)nc2C#N)cc1	55% (active)
CCCN1CCN(CCCNC(=O)c2cc3c(Cl)nc4ccccc4c3s2)CC1	116%
Cc1c(Cl)cccc1-n1ncc(C(=O)N2CCN(c3ncccn3)CC2)c1C1CCN(C(=O)OC(C)(C)C)CC1	102%
Cc1ccc(Cc2nc3ccccc3nc2SCC(=O)NCc2ccccc2Cl)cc1	120%
O=C(CCN1CCOCC1)N1N=C(c2ccccc2)CC1c1ccco1 (stereo not drawn)	89%
CCOc1ccccc1N1CC(c2nc3ccccc3n2CCCOc2ccccc2)CC1=O (stereo not drawn)	68%
COc1ccc(N=Nc2c(N)n[nH]c2N)cc1	1% (active)
COc1ccc(-c2nc(-c3cc4cc(Br)ccc4oc3=O)cs2)cc1	78%
CCOCCCN(Cc1ccco1)C(=O)c1cc2c(=O)[nH]c3ccc(C)cc3c2s1	88%
CC(=O)Nc1ccc(-n2c(CCC(=O)O)ccc2-c2ccc(C)cc2)cc1	56%
COc1ccccc1NC(=O)c1cc2c(-c3ccccc3)nn(-c3ccccc3)c2s1	89%
COc1cc(/C=C(\C#N)c2nc3ccccc3n2C)cc(OC)c1OC	47% (active)
COC(=O)c1ccccc1NC(=O)C1=C(C)C(=O)OC12CCCCCC2	84%
CCOC(=O)CNC(=O)c1cc2c(=O)n3cccc(C)c3nc2s1	179%
